Bioassay records deposited in PubChem BioAssay by National Center for Advancing Translational Sciences (NCATS).
Pf Dd2 inh – inhibitors of Plasmodium falciparum Dd2 growth. Potency, µM (series often up to 28.9 µM), without a hit: at the top dose activity, negative = inhibition, hits mostly inhibitors. hit rate 4.3% among 120,000. AID 1347417. P. falciparum Dd2 growth, SYBR Green, 72 h; active means well fitted inhibition curve with a large enough effect;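 further: plate controls were DMSO vehicle for no effect and reference drug for full effect; nearly all actives have a fitted effect of over 65% in size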
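Infected erythrocytes (Dd2, 0.3% parasitemia, 2.5% hematocrit final) are added to compound in RPMI-1640/Albumax II medium, grown 72 h at 37C in low oxygen, then lysed with saponin/Triton-X containing SYBR Green and read by fluorescence.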
Numbers without * were called inactive; i = inactive; [ ] = dose if it differs, or a comment. The sample as a whole holds a higher share of hits than the screen did. Potency means the concentration at half of the fitted maximal effect.

SMILES	Pf Dd2 inh
CN(Cc1ccc(OC(F)(F)F)cc1)Cc1ccccc1C(F)(F)F	-18%
O=C(Nc1ccccc1)N1CCC(N2CCCNC2=O)CC1	8%[44.1 µM]
COc1cc(-c2onc(C)c2C(=O)NC2Cc3ccccc3C2)cc(OC)c1OC	i
CCCN(CCC)CC(O)Cn1cc(/C=C/C(=O)c2ccc(Br)cc2)c2ccccc21 (centres undefined)	3.2µM*
CS(=O)(=O)N1CCCCCCNC(=O)[C@@H]2C[C@@H](c3nc(-c4cccnc4)no3)C[C@@H]21	i
O=C(OCC1CCCO1)c1ccc2c(c1)N(Cc1ccccc1Cl)C(=O)c1ccccc1S2(=O)=O (centres undefined)	8.9µM*
NS(=O)(=O)c1ccc(NC(=O)CN2C(=O)COc3ccc(Cl)cc32)cc1	0.71µM*
COC(=O)c1ccc(Cn2c(SCc3ccccc3)nc3ccncc32)cc1	-28%
O=C(C1CCOCC1)N1CCC(N2CC3CC(C2)[C@H]2CCCC(=O)N2C3)CC1 (some centres undefined)	-8%
Cc1ncccc1C(=O)N1CCC(Oc2cnc3c(ccn3-c3cncnc3)c2)CC1	i
COc1ccccc1-c1ccnc(N[C@H]2CO[C@H]3[C@@H]2OC[C@@H]3NS(C)(=O)=O)n1	14µM*
CC(=O)N1CCN(c2ncnc3c2CN(C2CCC2)C(=O)CN3C)CC1	-8%
Cc1cccc(S(=O)(=O)N(C)CC2CCOCC2)c1	-9%
CN1CC2(CCN(Cc3ccccc3)CC2)CC1C(=O)N1CCOCC1 (centres undefined)	-30%
CC(C)NC(=O)NC[C@H]1O[C@@H](CC(=O)NCCN(C)C)[C@H](O)[C@@H]1O	53%[44.1 µM]
COc1ccc(S(=O)(=O)N2Cc3ccccc3CC2C(=O)Nc2cccc(C)c2)cc1OC (centres undefined)	-13%
CCOc1cc(=O)n2c(c1C(=O)N1CCCc3ccccc31)CCCC2	23%
COc1cccc([S+](=O)([O-])N2CCC3(CC2)C(=NC2CCCC2)NC(=O)N3c2cccnc2)c1	44%
COC(=O)CNC(=O)c1cc(C(C)(C)C)nc2c1cnn2C	96%
CCCc1nc(C(=O)N(C)Cc2cnn(-c3ccccc3C)c2)cs1	2%
COCCNC(=O)[C@@H]1C[C@@H](O)CN1C1CCN(C(=O)C2CCCC2)CC1	6%
CC(C)c1cccc(NC(=O)CN2C(=O)C(c3ccccc3)=NC2(C)C)c1	-15%
CC1CCN(c2nc3ccc(C(=O)NCc4ccccc4)cc3s2)CC1	-27%
CCC(C)c1ccc(OCC(=O)Nc2cccc(-c3nc4ncccc4o3)c2)cc1 (centres undefined)	2.5µM*
COc1cccc(-c2cc3c(=O)n(CCNC(=O)c4ccc(Cl)cc4)ccn3n2)c1	12%
SMILES	Pf Dd2 inh
COCCN1C(=O)[C@@H]2C[C@@H](CN2Cc2ccc(C#N)cc2)Oc2ccccc21	-11%[44.1 µM]
CCCC(=O)NCC(c1ccc2c(c1)OCO2)N1CCN(c2ccc(F)cc2)CC1 (centres undefined)	-18%
CCc1ccc(NC(=O)[C@H](CSCc2ccccc2)N2Cc3ccccc3C2=O)cc1	i
COC[C@@H]1CN(C(=O)CN2CCCC2=O)C[C@H]1c1ccncc1	-18%
CCOCc1nc(C2CCCN(C(=O)c3cnccn3)C2)no1 (centres undefined)	54%
CCC(C)NC(=O)c1ccc2c(c1)N(Cc1cccc(Cl)c1)C(=O)c1ccccc1S2=O (centres undefined)	-23%
C#CCN(C)Cc1nc(C2(O)CCN(C3CCC3)CC2)cs1	10µM*
COc1ccccc1NC(=O)c1cc2c(C)nn(-c3ccccc3)c2s1	-27%
O=C(Nc1cccc(Cl)c1Cl)c1ccc2c(c1)N(Cc1cccc(Cl)c1)C(=O)c1ccccc1S2(=O)=O	5.6µM*
CCC(=O)Nc1ccc(-c2nnc3n2CCCC3)cc1	21%
CN1CC2(CCCN(C(=O)CCc3ccncc3)CC2)OC1=O (centres undefined)	-2%
COc1ccc(-c2noc(C(=O)O)c2[C@@H](C)NC(=O)c2cc(C)n(C)n2)cc1	3.2µM*
Cc1ccc(C(C(=O)N2CCC(Cc3noc(C)n3)CC2)N(C)C)cc1 (centres undefined)	-23%
CCN1C(=O)c2ccccc2S(=O)c2ccc(C(=O)NCc3ccc(C)cc3)cc21 (centres undefined)	-24%
COc1ccc(-n2nc(C(=O)NCCc3ccc(OC)c(OC)c3)c3c4ccccc4n(C)c3c2=O)cc1Cl	2µM*
OCC1(CNCC2CCCC2)C[C@@H](O)[C@@H](O)C1 (some centres undefined)	49%[44.1 µM]
COc1cc2c(cc1OCc1ccncc1)NC(=O)C21CCN(C(=O)C2CCC2)CC1	i
Cc1sc2ccn(C)c(=O)c2c1C(=O)NCc1cccc(F)c1	-13%
Cc1nc(-c2c3n(c(=O)n(CC(=O)Nc4cccc(C(F)(F)F)c4)c2=O)CCCC3)no1	-22%
COCCN1CC(CO)C2(CCN(C(=O)c3ccccc3)CC2)C1 (centres undefined)	-7%
C=CCNC(=O)CCc1c(C)nn(-c2ccccc2C)c1Oc1cccc(F)c1	i
O=C(N[C@@H]1CN[C@H](CO)C1)C1CC1	72%
CCN1Cc2nc(OC)c(CNC(=O)C3(C)CCCCO3)cc2C1=O (centres undefined)	7%
CCCC(=O)NC1CCN(c2ccccc2)C1=O (centres undefined)	15%
Cc1ccc(CN2CCn3c(nnc3[C@@H]3C[C@@H](O)CN3Cc3cccnc3)C2)s1	-17%
SMILES	Pf Dd2 inh
COc1ccc(C(=O)Nc2nc3c(s2)C[C@@H]2[C@](C)(CO)[C@H](O)CC[C@@]2(C)[C@@H]3CC(=O)NCCNC(C)=O)cc1	i
O=C(c1ccc2c(c1)OCO2)N1C2CCC1CN(Cc1cccnc1)C2	0%
CCN(CC)c1ccc(C(=O)N2CCC(c3c[nH]c4ccccc34)(c3c[nH]c4ccccc34)CC2)cc1	4µM*
CCOc1cccc(CN2CCC(C(Cc3ccccc3F)N(C)C(=O)c3cccs3)CC2)c1O (centres undefined)	-27%
O=C(Nc1cccc(Cl)c1)C1CCN(c2cc(C(F)(F)F)ncn2)CC1	-25%
Cc1cc(C)c([S+](=O)([O-])c2nnn3c2nc(NCc2ccncc2)c2ccccc23)c(C)c1	2.2µM*
Cc1c(C(=O)OCC2CCCCC2)[nH]c2c1C(=O)CC(c1ccc(F)cc1)C2 (centres undefined)	-13%
COc1ccc(-c2nc3ccccc3s2)cc1NC(=O)COc1ccc(C)cc1	10%
COCCN1C(=O)c2ccccc2C(C(=O)NC2CCCC2)C12CCCCC2 (centres undefined)	12%
CC(C)NC(=O)c1nc(-c2cc(Cl)cc(Cl)c2)c2ccccn12	-14%
CCC(O)c1nc2ccccc2n1Cc1cccc(Cl)c1 (centres undefined)	-23%
Cc1ocnc1C(=O)NC1CC(=O)N(CCc2ccc(F)cc2)C1 (centres undefined)	-5%
CC(=O)N1CCC(N2CCC[C@H]2c2nc(-c3ccc(-n4ccnc4)nc3)no2)CC1	-21%[44.1 µM]
Cc1ccc(-c2noc(CCCc3nc(-c4cccnc4)no3)n2)nn1	i
